# About 79,000 compounds went through this panel and 15% of them were active in at least one assay; those are over-represented in the sample as a whole. Values without a mark were called inactive. Calls of active or inactive are those of the source. Cut-off read from the data, not from the text of the source: active = growth inhibition above about 70%; inactive = the rest. Where a SMILES comes first, the peptide text is derived from it. The star is where a group is joined. Trt = c1ccc(C(c2ccccc2)(c2ccccc2)*)cc1; OtBu = CC(C)(C)O*
# Assay: NCI Yeast Anticancer Drug Screen. Data for the sgs1 mgt1 strain (AID 161);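 note: 0% = growth of cultures given vehicle only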
# Settings: S. cerevisiae sgs1 mgt1 strain, at 5.0 µM (retest, dose inferred, filed as 0.5), active compounds read high
# Outline: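 This yeast growth screen uses a strain with defined DNA-repair lesions; compound-treated growth is compared with vehicle-treated growth.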
row,SMILES,growth inhibition
1,CCOC(=O)C(=N\Nc1cccc(C)c1C)/C(C)=N\NC(N)=S,32%
2,CCN(CC)CCNc1ccc(C)c2oc3ccc(O)cc3c(=O)c12,-1%
3,O=C1C(C=NC(=S)c2ccccc2)=C(O)c2ccccc21,33%
4,CCOC(=O)Cc1csc(/N=C\c2c(O)c3ccccc3oc2=O)n1,22%
5,CC(C)(CCCCC(C)(C)NCC1COc2ccccc2O1)NCC1COc2ccccc2O1 (stereo not drawn),-10%
6,O=C1OC(c2ccc(O)cc2)=C(c2ccccc2)C1c1ccccc1 (stereo not drawn),-10%
7,O=C(c1ccccc1)C(Br)CCCC(Br)C(=O)c1ccccc1 (stereo not drawn),19%
8,CCC(c1ccc(O)cc1)C(O)(CC)c1ccc(O)cc1 (stereo not drawn),-3%
9,Cn1cnc2[nH]c(Cl)nc(=S)c21,-1%
10,O=C(NCCN1CCCC1)c1cn2c(ccc3sc4ccccc4c(=O)c32)n1,19%
11,CC(C)(C)OC(=O)CNC(=O)C(Cc1ccccc1)NC(=O)C(N)CSC(c1ccccc1)(c1ccccc1)c1ccccc1 (stereo not drawn) (H-Cys(Trt)-Phe-Gly-OtBu; configuration not given here),0%
12,C/C(=N/NC(N)=S)C(CN(C)C)C(C1=C(O)c2ccccc2OC1)c1ccccc1 (stereo not drawn),4%
13,O=C(CC(=O)c1ccccc1)CC(=O)c1ccccc1Br,-17%
14,O=C1OC2(c3ccccc31)c1cc(I)c(O)c(I)c1Oc1c2cc(I)c(O)c1I,21%
15,Nc1cc(Cl)c2c(c1)Cc1ccccc1-2,7%
16,C1=Cc2ccccc2/C1=C/c1ccccc1,1%
17,Cc1ccc(C2=CC(=O)/C(=C\C(=O)c3ccc(Cl)cc3)O2)cc1,17%
18,CC1(c2ccc(S(=O)(=O)c3ccccc3)cc2)OC(=O)C=CC1=O (stereo not drawn),94% (active)
19,CCCc1cc(-c2ccc(O)c(CCC)c2)ccc1O,90% (active)
20,CCOC(=O)N1c2ccc3ccccc3c2C=CC1C#N (stereo not drawn),-1%

row,SMILES,growth inhibition
1,N#CNc1nc(N)c(-c2ccc(Cl)cc2)c(C(=O)Nc2ccc(Cl)c(Cl)c2)n1,-2%
2,O=c1c(Cl)c(Cl)oc(Cl)c1Cl,45%
3,O=c1nc(-c2ccccc2)cc(-c2ccccc2O)[nH]1,-1%
4,O=C(Cc1nc2ccccc2s1)C(=O)Nc1ccc(Cl)cc1,4%
5,c1ccc(OCC2c3ccccc3Nc3ccccc32)cc1,99% (active)
6,CCN(C(=O)C(F)(F)F)c1ccc2c(c1)C(=O)c1ccccc1-2,-4%
7,Cc1cc2oc3c(ccc(=O)n3C)c(=O)c2c(C)c1Cl,22%
8,O=C(CC(O)(C(F)(F)F)C(F)(F)F)C(c1ccccc1)C(O)(C(F)(F)F)C(F)(F)F (stereo not drawn),-3%
9,O=S(=O)(Sc1ccccc1)C(c1ccccc1)c1ccccc1,2%
10,COc1ccc2c3c(ccc2c1)NC(C(=O)O)CC3 (stereo not drawn),-2%
11,N#CSc1ccc2nc(NCO)sc2c1,18%
12,CC(CN(C)C)C(=O)c1cn(C)c2ccccc12 (stereo not drawn),-2%
13,Cc1cc(Cl)nc2ccc(Cc3ccc4nc(Cl)cc(C)c4c3)cc12,7%
14,COc1ccc2c(c1)CN([C@@H](C)[C@H]1CC[C@H]3[C@@H]4CC[C@H]5C[C@@H](O)CC[C@]5(C)[C@H]4CC[C@]13C)CO2,97% (active)
15,FC(F)(F)c1nc(Cl)nc2nc[nH]c12,-3%
16,CC(C)C1COC(c2ccc3ccccc3c2-c2c(O[Si](C)(C)C(C)(C)C)ccc3ccccc23)=N1 (stereo not drawn),12%
17,COc1cc2c(c(C3C(=O)N(C)c4ccc(Br)cc43)c1OC)OCO2 (stereo not drawn),-1%
18,c1ccc2c3[nH]c(c2c1)=Nc1ccc(cc1)-c1nc2ccc(cc2o1)N=c1[nH]c(c2ccccc12)=Nc1ccc2nc(oc2c1)-c1ccc(cc1)N=3,30%
19,c1ccc2nc3ccccc3nc2c1,-5%

# Same assay, conditions: S. cerevisiae sgs1 mgt1 strain, at 50.0 µM (retest, dose inferred, filed as 5.0), active compounds read high
row,SMILES,growth inhibition
1,CCOC(=O)C(=N\Nc1cccc(C)c1C)/C(C)=N\NC(N)=S,76% (active)
2,CCN(CC)CCNc1ccc(C)c2oc3ccc(O)cc3c(=O)c12,29%
3,O=C1C(C=NC(=S)c2ccccc2)=C(O)c2ccccc21,68%
4,CCOC(=O)Cc1csc(/N=C\c2c(O)c3ccccc3oc2=O)n1,37%
5,CC(C)(CCCCC(C)(C)NCC1COc2ccccc2O1)NCC1COc2ccccc2O1 (stereo not drawn),64%
6,O=C1OC(c2ccc(O)cc2)=C(c2ccccc2)C1c1ccccc1 (stereo not drawn),47%
7,O=C(c1ccccc1)C(Br)CCCC(Br)C(=O)c1ccccc1 (stereo not drawn),81% (active)
8,CCC(c1ccc(O)cc1)C(O)(CC)c1ccc(O)cc1 (stereo not drawn),35%
9,Cn1cnc2[nH]c(Cl)nc(=S)c21,0%
10,O=C(NCCN1CCCC1)c1cn2c(ccc3sc4ccccc4c(=O)c32)n1,77% (active)
11,CC(C)(C)OC(=O)CNC(=O)C(Cc1ccccc1)NC(=O)C(N)CSC(c1ccccc1)(c1ccccc1)c1ccccc1 (stereo not drawn) (H-Cys(Trt)-Phe-Gly-OtBu; configuration not given here),41%
12,C/C(=N/NC(N)=S)C(CN(C)C)C(C1=C(O)c2ccccc2OC1)c1ccccc1 (stereo not drawn),4%
13,O=C(CC(=O)c1ccccc1)CC(=O)c1ccccc1Br,93% (active)
14,O=C1OC2(c3ccccc31)c1cc(I)c(O)c(I)c1Oc1c2cc(I)c(O)c1I,56%
15,Nc1cc(Cl)c2c(c1)Cc1ccccc1-2,96% (active)
16,C1=Cc2ccccc2/C1=C/c1ccccc1,97% (active)
17,Cc1ccc(C2=CC(=O)/C(=C\C(=O)c3ccc(Cl)cc3)O2)cc1,17%
18,CC1(c2ccc(S(=O)(=O)c3ccccc3)cc2)OC(=O)C=CC1=O (stereo not drawn),99% (active)
19,CCCc1cc(-c2ccc(O)c(CCC)c2)ccc1O,99% (active)
20,CCOC(=O)N1c2ccc3ccccc3c2C=CC1C#N (stereo not drawn),14%

row,SMILES,growth inhibition
1,N#CNc1nc(N)c(-c2ccc(Cl)cc2)c(C(=O)Nc2ccc(Cl)c(Cl)c2)n1,4%
2,O=c1c(Cl)c(Cl)oc(Cl)c1Cl,99% (active)
3,O=c1nc(-c2ccccc2)cc(-c2ccccc2O)[nH]1,40%
4,O=C(Cc1nc2ccccc2s1)C(=O)Nc1ccc(Cl)cc1,0%
5,c1ccc(OCC2c3ccccc3Nc3ccccc32)cc1,97% (active)
6,CCN(C(=O)C(F)(F)F)c1ccc2c(c1)C(=O)c1ccccc1-2,87% (active)
7,Cc1cc2oc3c(ccc(=O)n3C)c(=O)c2c(C)c1Cl,21%
8,O=C(CC(O)(C(F)(F)F)C(F)(F)F)C(c1ccccc1)C(O)(C(F)(F)F)C(F)(F)F (stereo not drawn),86% (active)
9,O=S(=O)(Sc1ccccc1)C(c1ccccc1)c1ccccc1,66%
10,COc1ccc2c3c(ccc2c1)NC(C(=O)O)CC3 (stereo not drawn),83% (active)
11,N#CSc1ccc2nc(NCO)sc2c1,98% (active)
12,CC(CN(C)C)C(=O)c1cn(C)c2ccccc12 (stereo not drawn),3%
13,Cc1cc(Cl)nc2ccc(Cc3ccc4nc(Cl)cc(C)c4c3)cc12,7%
14,COc1ccc2c(c1)CN([C@@H](C)[C@H]1CC[C@H]3[C@@H]4CC[C@H]5C[C@@H](O)CC[C@]5(C)[C@H]4CC[C@]13C)CO2,100% (active)
15,FC(F)(F)c1nc(Cl)nc2nc[nH]c12,-10%
16,CC(C)C1COC(c2ccc3ccccc3c2-c2c(O[Si](C)(C)C(C)(C)C)ccc3ccccc23)=N1 (stereo not drawn),12%
17,COc1cc2c(c(C3C(=O)N(C)c4ccc(Br)cc43)c1OC)OCO2 (stereo not drawn),10%
18,c1ccc2c3[nH]c(c2c1)=Nc1ccc(cc1)-c1nc2ccc(cc2o1)N=c1[nH]c(c2ccccc12)=Nc1ccc2nc(oc2c1)-c1ccc(cc1)N=3,94% (active)
19,c1ccc2nc3ccccc3nc2c1,16%

# — PubChem BioAssay (NCI)
